Measured values published in the supplement of paper PMC12494721.
Structures can show the parent of a compound that is named as a salt.

Tested on: Klebsiella aerogenes DSM 30053
Experiment: growth (OD595) fold change vs plate DMSO controls (fold change (ratio)); higher = more growth
Conditions: incubation time: 27 h, anaerobic, 37 °C
Method in brief: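 Anaerobic 27 h, 37 °C mGAM 96-well cultures were shaken, then read for absorbance at 595 nm. Values were blank-subtracted and corrected for compound background using 20 µM compound solutions in water. A calibration factor of 5 converted them to OD. Growth is the fold change versus the median of plate DMSO controls. Fold changes above 1.5 were set to NA, and values are the mean of 2 biological replicates.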

Row | SMILES | growth
1 | CC1CC(OC(=O)C(O)c2ccccc2)CC(C)(C)C1 (configuration not stated) [Cyclandelate] (20 µM) | 1.04
2 | COc1ccc(C(=O)CC(=O)c2ccc(C(C)(C)C)cc2)cc1 [Avobenzone] (20 µM) | 0.975
3 | Cc1nc2ccccc2n1Cc1ccc(Cl)cc1 [Chlormidazole] (20 µM) | 0.963
4 | Cn1nnnc1SCC1=C(C(=O)O)N2C(=O)[C@@H](NC(=O)[C@H](O)c3ccccc3)[C@H]2SC1 [Cefamandole sodium salt] (20 µM) | 1.08
5 | CCN1CCC[C@H]1CNC(=O)c1c(O)c(Cl)cc(Cl)c1OC [Raclopride] (20 µM) | 0.996
6 | O=c1oc2ccccc2c(O)c1Cc1c(O)c2ccccc2oc1=O [Dicumarol] (20 µM) | 1.04
7 | S=C([S-])NCCNC(=S)[S-].S=C([S-])NCCNC(=S)[S-].[Mn+2].[Zn+2] (20 µM) | 0.994
8 | CC(NCCC(c1ccccc1)c1ccccc1)c1ccccc1 (configuration not stated) [Fendiline hydrochloride] (20 µM) | 0.98
9 | Nc1ccc(S(=O)(=O)Nc2nccs2)cc1 [Sulfathiazole] (20 µM) | 1.03
10 | CC(=O)/N=c1/sc(S(N)(=O)=O)nn1C [Methazolamide] (20 µM) | 1.01
11 | Oc1ccccc1O [Catechol] (20 µM) | 0.966
12 | COc1cc(C(=O)NS(=O)(=O)c2ccccc2C)ccc1Cc1cn(C)c2ccc(NC(=O)OC3CCCC3)cc12 [Zafirlukast] (20 µM) | 0.99
13 | COc1nc(N)nc2c1ncn2[C@@H]1O[C@H](CO)[C@@H](O)[C@@H]1O [Nelarabine] (20 µM) | 0.999
14 | O=C(NCc1ncc(C(F)(F)F)cc1Cl)c1c(Cl)cccc1Cl (20 µM) | 1
15 | CCc1oc2ccccc2c1C(=O)c1cc(Br)c(O)c(Br)c1 [Benzbromarone] (20 µM) | 0.986
16 | Nc1nc(=O)[nH]cc1F [Flucytosine] (20 µM) | 0.986

Row | SMILES | growth
17 | CC[N+](CC)(CC)CCOc1cccc(OCC[N+](CC)(CC)CC)c1OCC[N+](CC)(CC)CC [Gallamine triethiodide] (20 µM) | 1.05
18 | COc1cc(C)nc(-n2nc(C)cc2OC)n1 [Epirizole] (20 µM) | 1
19 | COc1ccccc1O [Guaiacol] (20 µM) | 1
20 | COc1cccc2c1C(=O)c1c(O)c3c(c(O)c1C2=O)C[C@@](O)(C(=O)CO)C[C@@H]3O[C@H]1C[C@H](N)[C@@H](O)[C@H](C)O1 [Epirubicin hydrochloride] (20 µM) | 0
21 | Cc1onc(-c2ccccc2)c1C(=O)N[C@@H]1C(=O)N2[C@@H]1SC(C)(C)[C@@H]2C(=O)O [Oxacillin sodium] (20 µM) | 1.01
22 | CCCOc1cc(N)ccc1C(=O)OCCN(CC)CC [Propoxycaine hydrochloride] (20 µM) | 1
23 | OC[C@H]1O[C@H](O[C@H]2O[C@H](CO)[C@@H](O)[C@H](O)[C@H]2O)[C@H](O)[C@@H](O)[C@@H]1O [Trehalose] (50 µM) | 1.03
24 | CN1[C@@H]2CC[C@H]1C[C@@H](OC(c1ccccc1)c1ccccc1)C2 [Benztropine mesylate] (20 µM) | 0.975
25 | C[C@H](CCC(=O)O)[C@H]1CC[C@H]2[C@@H]3CC[C@@H]4C[C@H](O)CC[C@]4(C)[C@H]3CC[C@]12C [Lithocholic acid] (20 µM) | 1.19
26 | CN(C)CCC=C1c2ccccc2COc2ccccc21 [Doxepin hydrochloride] (20 µM) | 0.978
27 | NC[C@H]1O[C@H](O[C@H]2[C@H](O)[C@@H](O[C@H]3O[C@H](CO)[C@@H](O)[C@H](N)[C@H]3O)[C@H](N)C[C@@H]2N)[C@H](N)C[C@@H]1O [Tobramycin] (20 µM) | 0.772
28 | CC(=O)Oc1cccc2c1C(=O)c1c(OC(C)=O)cc(C(=O)O)cc1C2=O [Diacerein] (20 µM) | 0.96
29 | CCCCc1ncc(/C=C(\Cc2cccs2)C(=O)O)n1Cc1ccc(C(=O)O)cc1 [Eprosartan mesylate] (20 µM) | 1.16
30 | CCCc1nc2c(C)cc(-c3nc4ccccc4n3C)cc2n1Cc1ccc(-c2ccccc2C(=O)O)cc1 [Telmisartan] (20 µM) | 1.02
31 | CNC(C)CCC=C(C)C (configuration not stated) [Isometheptene mucate] (20 µM) | 1.01
32 | O=C1CCC(N2C(=O)c3ccccc3C2=O)C(=O)N1 (configuration not stated) [Thalidomide] (20 µM) | 1.04
